Each structure is given as a SMILES string. In all, about 1,400 compounds went through this assay and about 560 (40%) were called active. The set was probably picked from earlier hits. Some of the results follow. A number with no mark means an inactive call.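 How the source made its calls: active means mean inhibition over duplicate tests at 10 µM above 50%; inactive means the rest.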

The assay can be described thus: ASC/caspase-1 reporter retest in S. cerevisiae at one dose, specificity check for NALP1 project (AID 488857). To be noted: S. cerevisiae ASC/Caspase-1, beta-galactosidase luminescence, 24 h; at 10 µM; active compounds read high.
A word on the inhibition: it is the drop in the measured response relative to a control, in per cent. As to `COc1ccc(-c2nc3c(c(=O)[nH]c(=O)n3Cc3ccccc3)n2C)cc1`, the inhibition is 41%.

For the compound `CC(=O)Nc1ccc(C(=O)CSc2nnc(Cc3ccccc3)o2)cc1`, the inhibition was 24.2%.

In the case of `Cc1ccc(C(=O)c2c(NC(=O)c3ccncc3)sc3c2CCCC3)cc1`, the inhibition was 58.1% (active).

On to `O=[N+]([O-])c1ccc(-c2ccn[nH]2)o1`, for which the inhibition was 36%.

On to `Cc1nn(-c2ccccc2)c(Cl)c1/C=C(\C#N)C(=O)NC(C)C`, for which the inhibition was 68.6% (active).

On to `CC1=NN(c2ccc(C)cc2C)C(=O)C1C(c1cccc(O)c1)C1C(=O)N(c2ccc(C)cc2C)N=C1C` (stereo unspecified), for which the inhibition was 43.8%.

Take `CCOc1nc(-c2ccccc2Cl)ccc1C#N`: the inhibition is 45.4%.

Regarding `O=C(COC(=O)Cc1c(F)cccc1Cl)NCCC1=CCCCC1`, the inhibition is 61.6% (active).

With `CC[n+]1c(/C=C/c2ccc(N(C)C)cc2)ccc2ccccc21`, the inhibition is 96.5% (active).

Regarding `Nc1c2c(nc3sc4c(c13)CCCCC4)CCCCC2`, the inhibition was 69% (active).

As to `O=C(O)CC1NC(=S)N(c2ccccc2)C1=O` (stereo unspecified), the inhibition was 31.6%.

Regarding `COc1cc(Cc2cnc(N)nc2N)cc(OC)c1OC`, the inhibition was 14.2%.

As to `Cc1ccc(N2C(=O)CC(Sc3ccccc3C(=O)O)C2=O)cc1` (stereo unspecified), the inhibition was 26.1%.

`OC(CSc1c(Cl)cccc1Cl)CN1CCN(c2ccccc2F)CC1` (stereo unspecified): the inhibition was 50.8% (active).

Consider `CC1CCN(Cc2ccc(-c3nn[nH]n3)cc2)CC1`, for which the inhibition was 39.5%.

For `CN(C)c1ccc(NC(=O)COC(=O)c2cc(Cl)ccc2[N+](=O)[O-])cc1`, the inhibition was 68% (active).

With `CCOC(=O)N1CCN(c2ccc(Cl)c(Cl)c2)CC1`, the inhibition was 68.9% (active).

`COc1ccc(N=c2cc(-c3ccc(OC)cc3)oc3ccccc23)cc1`: the inhibition is 54.5% (active).

Consider `COc1cc(S(=O)(=O)NCc2cccnc2)ccc1F`, for which the inhibition was 46.6%.

Take `CCN(CC)c1ccc(NC(=O)Cn2cc3c(n2)CCC(C)C3)c(C)c1` (stereo unspecified): the inhibition is 51.1% (active).

`CN1CCc2cccc3c2[C@H]1Cc1ccc(O)c(O)c1-3`: the inhibition was 50.5% (active).

With `CN(C)c1ccc(O)c2c1CC1CC3[C@@H](N(C)C)C(=O)C(C(N)=O)=C(O)[C@]3(O)C(=O)C1=C2O` (stereo partly specified), the inhibition was 31.9%.

As to `Cc1ccnc(NS(=O)(=O)c2ccc(NC(=O)CSc3nc(-c4ccccc4)cc(=O)[nH]3)cc2)n1`, the inhibition was 6.75%.

As to `Cc1c(C)c2cc(Cl)c(O)c(CN3CCCCC3)c2oc1=O`, the inhibition is 35.6%.

Consider `CCOCC(O)CNC(=O)c1ccc(OC2CCN(C(=O)c3cccnc3)CC2)cc1` (stereo unspecified), for which the inhibition is 29.2%.

As for `O=[N+]([O-])/C(C(=C(Cl)Cl)N1CCN(Cc2ccccc2)CC1)=C1\NCCN1Cc1ccc(Cl)nc1`, the inhibition is 41.5%.

For the compound `Cc1nc(N)sc1N=Nc1ccc(Br)cc1`, the inhibition was 68.5% (active).

As for `O=C1NC(c2ccccc2)Nc2c1sc(=S)n2-c1ccccc1` (stereo unspecified), the inhibition is 32.5%.

Regarding `O=C(CSC1=NS(=O)(=O)c2ccccc21)Nc1ccccc1`, the inhibition is 43.5%.

Take `Cn1nnc(NC(=O)/C=C/c2ccco2)n1`: the inhibition is 45.4%.

Turning to `Cc1cccc(/C=N/n2c(-c3cc(-c4ccccc4)n[nH]3)n[nH]c2=S)c1`, the inhibition is 53.3% (active).

On to `CCCCCCCCCCCCCCCC[n+]1ccc(/C=N/O)cc1`, for which the inhibition is 85.1% (active).

On to `COc1ccc(NC(=S)N(C(C)C)C2CCN(C(C)C)CC2)cc1Cl`, for which the inhibition was 25.9%.

Turning to `CN1c2ccccc2-c2nc3ccccc3n2C1c1cccs1` (stereo unspecified), the inhibition is 62.9% (active).

In the case of `COC(=O)c1ccc(Cn2cnc3c(cnn3-c3ccc(Cl)cc3)c2=O)o1`, the inhibition was 35.1%.

Take `COc1ccc(/C=N/N2CCOCC2)cc1COc1ccc(Cl)cc1`: the inhibition is 61% (active).

Turning to `Cc1ccc(/C=C/C(=O)NCc2ccc3c(c2)OCO3)o1`, the inhibition was 42.4%.

On to `COc1ccc(NC(=O)c2ccc(C)cc2)c(OC)c1`, for which the inhibition is 36.7%.

In the case of `Cc1ccc(S(=O)(=O)c2nc(Nc3ccccc3)sc2Cl)cc1`, the inhibition is 69.3% (active).

In the case of `Cc1ccc(Nc2nc(N)c([N+](=O)[O-])c(NCc3ccco3)n2)cc1C`, the inhibition is 60.8% (active).

For the compound `Cc1cccc(/C=C/C(=O)c2ccc(NC3=NCCCS3)cc2)c1`, the inhibition is 60.4% (active).

With `COc1ccc(S(=O)(=O)N2CCOC2CNC(=O)C(=O)NCCCN2CCOCC2)cc1C` (stereo unspecified), the inhibition was 28.6%.

For the compound `CC1(C)CC(=O)c2cc(C(=O)O)c(=O)n(-c3ccccc3)c2C1`, the inhibition is 37.4%.

Regarding `COc1ccc(OCC(=O)NC(=S)N2CCCc3ccccc32)cc1`, the inhibition was 37.9%.

For the compound `Cc1cccc(N/C=C/C(=C(C#N)C#N)N(C)C)c1`, the inhibition is 38.1%.

On to `COc1ccc(Nc2ncccc2C(=O)NCc2ccccc2)cc1`, for which the inhibition is 67% (active).

On to `COc1ccc(NC(=O)c2sc(N3CCOCC3)nc2-c2ccccc2)c(OC)c1`, for which the inhibition was 57.7% (active).

In the case of `Oc1c(CN2CCCCC2)cc(Br)c2cccnc12`, the inhibition is 49%.

Regarding `CN(C)S(=O)(=O)c1cccc2c1C(=O)c1ccccc1C2=O`, the inhibition is 44.5%.

As to `COc1ccc(CCNC(=O)C2CCN(S(=O)(=O)c3ccc(Cl)cc3)CC2)cc1OC`, the inhibition was 23.4%.

Regarding `COc1ccc(N2C(=O)C(Cl)=C(Nc3c(C)n(C)n(-c4ccccc4)c3=O)C2=O)cc1`, the inhibition was 29.6%.

Regarding `Cc1ccc(-c2csc3ncnc(Oc4cccc5ccc(C)nc45)c23)cc1`, the inhibition is 63% (active).

Consider `COc1ccc(OC)c(N/C(=N/C(=S)Nc2ccccc2)Nc2nc(C)cc(C)n2)c1`, for which the inhibition was 34.1%.

On to `COc1cc(/C=C/C(=O)Nc2ccc(C)cc2)cc(OC)c1OC`, for which the inhibition is 46.8%.

On to `COC(=O)N/N=C/c1ccc(-c2cccc(Cl)c2)o1`, for which the inhibition was 80.9% (active).

Regarding `O=C(NC(=S)Nc1cccnc1)c1cc2ccccc2o1`, the inhibition was 69.7% (active).

Turning to `CCCN(CCC)C(=O)Cn1c(=O)n(CCCCC(=O)NCc2ccco2)c(=O)c2ccccc21`, the inhibition is 49%.

As to `Cc1cc(N2CCOCC2)ccc1/C=C\[N+](=O)[O-]`, the inhibition was 56.6% (active).

Regarding `O=C(CSCc1cnn(-c2ccccc2)c1-n1cccc1)NCc1ccc2c(c1)OCO2`, the inhibition is 57.3% (active).

For the compound `CCCCCOc1ccc(Cn2ccnc2)cc1[N+](=O)[O-]`, the inhibition is 64% (active).

As to `COC(=O)c1ccccc1NC(=O)CN1CCC(n2nnc3cc(F)ccc32)CC1`, the inhibition was 33.6%.

On to `Cc1nc(C)c(/C(O)=C/c2nc3ccccc3oc2=O)s1`, for which the inhibition was 44%.

In the case of `O=C(Nc1ccc2oc(-c3ccccc3)nc2c1)c1ccco1`, the inhibition is 96.3% (active).

Turning to `CCOC(=O)c1c(C)[nH]c(C)c1C(=O)COC(=O)c1cc2ccccc2cc1O`, the inhibition is 55.5% (active).

For the compound `CCOc1cc(C(=O)OCC(=O)Nc2ncc(Cl)c(C)c2Cl)ccc1OCC(=O)N1CCOCC1`, the inhibition was 33.8%.

As for `CC(C)(C)n1nc(-c2ccc(F)cc2)c2c(N)ncnc21`, the inhibition is 97.5% (active).

As for `CCCCCCC1CCC(C(=O)Nn2c(C)nc3ccccc3c2=O)CC1` (stereo unspecified), the inhibition is 49%.

Turning to `COc1ccccc1C(C[N+](=O)[O-])c1c(N)n(C)c(=O)n(C)c1=O` (stereo unspecified), the inhibition was 99.8% (active).

Regarding `CC(=O)C1=C(O)C(=O)N(CCC(=O)O)C1c1ccc(Cl)cc1Cl` (stereo unspecified), the inhibition was 35.7%.

Take `O=C(NC(=S)NCCCN1CCOCC1)c1ccc([N+](=O)[O-])cc1`: the inhibition was 37%.

As to `COc1ccc(OCCCC(=O)NCC(C)C)cc1`, the inhibition is 39.5%.

For `CNC(=O)c1ccsc1NC(=O)c1sc2ccccc2c1Cl`, the inhibition was 58.8% (active).

On to `O=C1/C(=C/c2cccnc2)SC(=S)N1C1CCS(=O)(=O)C1` (stereo unspecified), for which the inhibition was 32.4%.

Take `Cc1c(N)c(C(C)(C)C)cc(C(C)(C)C)c1[N+](=O)[O-]`: the inhibition is 35.1%.

As to `CCOc1ccccc1C(=O)OCC(=O)Nc1ccc(N2CCCCC2)cc1`, the inhibition was 67.3% (active).

`COc1cccc(CN2CCC(C(=O)N3CCN(c4ccccc4F)CC3)CC2)c1OC`: the inhibition was 32.3%.

Take `C/C(=N\NC(=O)c1csc(C)c1C)c1ccc(Cl)s1`: the inhibition was 59.2% (active).

As to `CN(C)c1ccc(N2C(=O)CC(Sc3ccccc3C(=O)O)C2=O)cc1` (stereo unspecified), the inhibition is 59.8% (active).

With `CCOC(=O)C1CCCCN1Cc1cccc(F)c1` (stereo unspecified), the inhibition is 27.4%.

Turning to `COc1ccc(N2C(=O)C3[C@@H](C2=O)C2(Cl)C(Cl)=C(Cl)C3(Cl)C2(OC)OC)cc1` (stereo partly specified), the inhibition is 50.2% (active).

For the compound `CCCCN(Cc1ccccc1)C(=O)C1CCN(Cc2sccc2C)CC1`, the inhibition was 45.2%.

`c1cc2c3c(cccc3c1)NC1(CCCCCC1)N2`: the inhibition was 19.9%.

For `O=CC1=C(c2ccccc2)Oc2ccccc2O1`, the inhibition was 93.3% (active).

In the case of `CCCc1[nH]n(-c2nc3ccccc3s2)c(=O)c1C=NCC(C)C`, the inhibition was 78% (active).

`O=C(CC1Sc2ncnn2C1=O)Nc1ccc(Br)cc1` (stereo unspecified): the inhibition is 33.6%.

Regarding `C=CCCCCc1nc2ccccc2c(=O)n1N`, the inhibition was 36.1%.

With `CC1=C/C(=N\OS(=O)(=O)c2ccccc2)C(C(C)C)=CC1=O`, the inhibition was 91.2% (active).

In the case of `COC(=O)c1c(NC(=O)C2CCCO2)sc2c1CCC2` (stereo unspecified), the inhibition was 58% (active).

Turning to `Cc1cc(Cl)c(OCCCCN2CCOCC2)c(Br)c1`, the inhibition is 30.6%.

Turning to `O=C(O)C1CCN(C(=O)c2csc(-c3ccc4c(c3)CCO4)n2)CC1`, the inhibition is 38.6%.

Consider `CNc1ccc(/C=C/C(=O)c2ccc3c(c2)OCCO3)cc1[N+](=O)[O-]`, for which the inhibition is 66.7% (active).

Consider `COc1ccc(CNc2nc(C)c([N+](=O)[O-])c(C)c2C#N)cc1`, for which the inhibition was 45.5%.

Consider `CC(C)(C)C(=O)NC1CCN(S(=O)(=O)c2ccc(C(F)(F)F)cc2)CC1`, for which the inhibition is 23.1%.

On to `O=C(COc1ccc(CO)cc1Cl)Nc1ccc(F)cc1`, for which the inhibition was 38.2%.

Turning to `CC1CN(C(=O)Nc2ccc3c(c2)OCO3)CC(C)O1` (stereo unspecified), the inhibition is 27.1%.

With `COC(=O)Cn1nc(-c2ccccc2)c2ccccc21`, the inhibition is 99.4% (active).

`CCC(Cc1ccccc1)NC(=O)C1CCN(S(=O)(=O)c2c(C)noc2C)CC1` (stereo unspecified): the inhibition is 28.6%.

`Cc1cc(C(=O)COC(=O)c2ccc[nH]c2=O)c(C)n1-c1ccccc1`: the inhibition was 57.5% (active).

For `CCOC(=O)c1c(C)c(C(=O)NCCCOC(C)C)c(C)n1C`, the inhibition is 26.7%.

In the case of `C/C(=N\NC(=O)c1c[nH]c2ccccc12)c1ccco1`, the inhibition is 40.6%.

With `CCn1nccc1C(=O)Nc1ccc(Cl)cn1`, the inhibition was 34.9%.
